Sampled rows, rich in hits. Any-hit rate of the full collection: about 14%.
USP17 inh: inhibitors of human USP17 deubiquitinase; Ubiquitin carboxyl-terminal hydrolase 17-like protein 5 (Homo sapiens), A8MUK1; purified USP17, Ub-rhodamine cleavage fluorescence, 3 h; inhibition, % at 50 µM; actives 6.5% (n = 47,000); AID 1645855, 2021
USP8 inh: inhibitors of human USP8 deubiquitinase | purified USP8, Ub-rhodamine cleavage fluorescence, 30 min | AID 1645853, 2021 | inhibition, % at 20 µM | Ubiquitin carboxyl-terminal hydrolase 8 (Homo sapiens), P40818 | actives 4.2% (n = 47,000)
USP30 inh: inhibitors of human USP30 deubiquitinase. Ubiquitin carboxyl-terminal hydrolase 30 (Homo sapiens), Q70CQ3. purified USP30, Ub-rhodamine cleavage fluorescence. inhibition, % at 25 µM. actives 5.3% (n = 47,000)
USP28 block: inhibitors of human USP28 deubiquitinase. Ubiquitin carboxyl-terminal hydrolase 28 (Homo sapiens), Q96RU2. purified USP28, Ub-rhodamine cleavage fluorescence, 30 min. inhibition, % at 25 µM. actives 3% (n = 47,000). AID 1645857, 2021
Target sequence (Q96RU2 whole entry, looked up): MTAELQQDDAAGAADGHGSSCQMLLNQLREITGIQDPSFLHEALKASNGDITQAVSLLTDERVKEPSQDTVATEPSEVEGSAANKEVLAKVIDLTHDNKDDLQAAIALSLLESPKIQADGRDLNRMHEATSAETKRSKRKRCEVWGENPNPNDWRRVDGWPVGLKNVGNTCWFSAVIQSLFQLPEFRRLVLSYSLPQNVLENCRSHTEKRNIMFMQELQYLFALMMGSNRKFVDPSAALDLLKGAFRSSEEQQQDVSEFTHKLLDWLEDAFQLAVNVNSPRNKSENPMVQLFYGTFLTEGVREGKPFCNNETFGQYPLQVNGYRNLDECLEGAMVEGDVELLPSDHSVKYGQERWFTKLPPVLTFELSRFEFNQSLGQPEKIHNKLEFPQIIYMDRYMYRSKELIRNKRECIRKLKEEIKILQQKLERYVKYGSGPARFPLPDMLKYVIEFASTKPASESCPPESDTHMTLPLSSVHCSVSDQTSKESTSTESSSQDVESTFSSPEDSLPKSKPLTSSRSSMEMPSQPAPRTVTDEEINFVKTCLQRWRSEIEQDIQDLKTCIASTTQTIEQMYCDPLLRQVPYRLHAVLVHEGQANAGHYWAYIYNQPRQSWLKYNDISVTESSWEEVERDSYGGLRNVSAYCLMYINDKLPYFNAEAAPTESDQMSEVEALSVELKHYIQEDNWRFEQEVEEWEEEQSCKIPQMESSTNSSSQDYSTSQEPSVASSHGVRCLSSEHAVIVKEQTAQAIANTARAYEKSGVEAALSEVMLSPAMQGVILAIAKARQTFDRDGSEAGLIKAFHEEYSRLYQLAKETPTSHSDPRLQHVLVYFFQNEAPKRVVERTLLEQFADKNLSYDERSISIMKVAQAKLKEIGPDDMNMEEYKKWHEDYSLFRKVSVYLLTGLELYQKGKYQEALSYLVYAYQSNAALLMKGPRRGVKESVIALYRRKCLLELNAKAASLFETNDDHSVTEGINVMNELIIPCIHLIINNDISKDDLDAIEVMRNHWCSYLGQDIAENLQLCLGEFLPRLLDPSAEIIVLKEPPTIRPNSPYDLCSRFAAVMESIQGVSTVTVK
* = called active by the depositor; · = no result given. Rule as the data show it: active = inhibition above about 30%; inactive = the rest.

SMILES	USP17 inh	USP8 inh	USP30 inh	USP28 block
Cc1cc(C(=O)Nc2ccc3nc(N4CCN(c5ncccn5)CC4)cc(C)c3c2)ccc1[N+](=O)[O-]	73.4*	2.8	25.5	0.9
Cc1cccc(C)c1NC(=O)C(C)n1cnc2nc3c(cc2c1=O)CCCC3 (stereo not given)	-14.7	-2.1	-35.6	-13.4
C[C@H]1C(=O)N(C)[C@@H]2CCN(S(=O)(=O)c3cccc(Cl)c3)[C@@H]2C(=O)N1C	11.3	18.9	22.2	0.6
N#Cc1ccc(OCC(=O)NC(Cc2ccccc2)c2nc3ccccc3[nH]2)cc1 (stereo not given)	11.6	35.8*	9.5	2.9
Cc1nc(C2COCCN2C(=O)c2cc(C(C)(C)C)[nH]n2)cc(=O)[nH]1 (stereo not given)	-4.6	-0.4	0.7	-2.0
Cc1ccc(C)c(NC(=O)NCCc2cn(C)c3ncccc23)c1	36.7*	14.1	18.4	16.7
Cc1ccc2nc(CCc3ccc(NS(=O)(=O)c4ccc(F)c(F)c4)cc3)[nH]c2c1	1.4	8.9	2.7	30.9*
CCn1c(Cn2cccn2)nc2cc(NC(=O)c3ccccc3C)ccc21	-2.6	-1.9	-14.6	46.1*
Cc1ccc(Cc2nc(-c3ccc(=O)[nH]c3)no2)cc1	0.0	-4.4	-3.1	91.2*
O=S1(=O)CCN(Cc2cccnc2)c2c(F)nc(N3CCOCC3)c(F)c21	54.0*	91.4*	-5.5	7.7
CCCCCn1c(=O)c2sccc2n2c(CCC(=O)NC3CCCCCC3)nnc12	35.5*	19.5	27.4	12.8
CCOc1ccc(CCNC(=O)c2ccc3c(c2)N(CC)C(=O)c2ccccc2S3)cc1OCC	0.3	9.2	-1.5	60.2*
Cc1ccc(C(=O)NCC(=O)Nc2nc3ccccc3[nH]2)cc1	41.9*	-3.0	-3.0	4.2
O=C(Nc1cnn(-c2ncc(N3CCCCC3)cn2)c1)c1ccccn1	·	-37.5	-56.0	-9.3
CC(=O)c1ccc(NC(=O)CSc2ncnc3c2sc2nc(C(C)C)c4c(c23)CC(C)(C)OC4)cc1	8.2	1.3	25.9	8.5
O=C(NC1CCN(Cc2ccccc2)CC1)C1CCN(c2ncccc2-n2cccc2)CC1	-5.8	8.7	-10.0	2.8
CC(=O)c1ccc(OCCCC(=O)Nc2nc3c(C)cccc3s2)cc1	35.6*	19.6	16.9	13.5
O=C(CN(CC(=O)NCc1ccccc1Cl)c1nc2ccccc2s1)NCc1ccccc1Cl	14.9	69.2*	18.7	10.1
Cc1cc(NCC2CCCO2)n2nc(-c3cccc(Cl)c3)c(C)c2n1 (stereo not given)	26.4	6.3	22.1	6.8
COc1cccc(NC(=O)CN2C(=O)C3CCCC3=Nc3ccccc32)c1 (stereo not given)	16.4	7.1	9.3	13.3
CN(CC(=O)N1CCC(Cc2ccccc2)CC1)S(=O)(=O)c1cc2c(cc1Cl)NC(=O)CO2	10.8	-2.7	-70.0	-20.5
Cn1c(=O)n([C@@H](Cc2ccccc2)C(=O)N2CCCCC2)c(=O)c2ccccc21	-15.3	-15.6	-3.1	-21.7
CC(C)(C)OC(=O)N1Cc2ccccc2C[C@H]1C(=O)N1CCC(C(=O)N[C@H](CC(N)=O)C(=O)O)(c2ccccc2)CC1	22.2	50.2*	0.1	6.2
Cn1ccc2ccn(CC(=O)NCc3ccc(Cl)cc3)c(=O)c21	21.0	8.3	15.2	8.7
COc1ccc(-n2c(C)cc(CNS(=O)(=O)c3ccc(NC(C)=O)cc3)c2C)cc1	-33.7	-30.1	-308.4	-92.5
SMILES	USP17 inh	USP8 inh	USP30 inh	USP28 block
CC(C)N1C(=O)C2(CCN(C(=O)CSc3ccncc3)CC2)c2ccccc21	-4.0	-8.8	20.0	13.8
COc1ccc(C(=O)NCCS(=O)(=O)N2CCN(c3ccccc3)CC2)cc1	40.5*	-3.9	-6.5	4.3
CCOc1cc(C2C3=C(CC(C)(C)CC3=O)Nc3onc(C)c32)ccc1O (stereo not given)	50.9*	15.0	45.2*	11.6
NC(=O)c1cccc(NS(=O)(=O)c2ccccc2)c1	-8.8	2.4	-1.4	-14.6
O=C(c1ccccc1)N1CC[C@@H]2[C@H](C1)CN2C(=O)c1ccc(F)cc1	-0.4	8.1	10.7	-6.0
COc1ccccc1NS(=O)(=O)c1ccc2oc(Nc3ccc4c(c3)CCC4)nc2c1	4.9	50.8*	-52.4	0.2
CN(Cc1ccccc1)C(=O)c1ccc(CNS(=O)(=O)c2ccc(F)cc2)cc1	2.5	11.2	21.4	9.3
CCC(=O)Nc1nc2cc(NS(=O)(=O)c3ccc(F)cc3)ccc2s1	3.7	22.2	7.6	13.5
CN1C[C@@]23CN(C(=O)c4cnccn4)C[C@@H](C[C@@H]2S1(=O)=O)O3	11.4	6.3	32.4*	18.4
CC(=O)c1ccc(NC(=O)C2CCN(C(=O)C3CC(=O)N(c4ccc(C)cc4)C3)CC2)cc1 (stereo not given)	-9.2	-34.9	-7.8	-1.4
CC(C)=CCC/C(C)=C/CCC(C)(O)C1Cc2c(c3ccccc3[n+]([O-])c2C)O1 (stereo not given)	18.9	11.5	30.3*	6.9

Screening results (PubChem BioAssay)
